Results from PubChem BioAssay AID2718 (Broad Institute, 2010).
Screen size: about 320,000 compounds; about 480 (0.15%) were called active. About 1% were inconclusive and are not listed. The full list was thinned out, with actives kept by preference. Unmarked numbers belong to inactive results. Cut-off read from the data, not from the text of the source: active = inhibition above about 26% (passing the limit was not always enough); inconclusive = no clear call, values can overlap the other calls.

Target: Histone deacetylase 3 (Homo sapiens) (UniProt O15379)
Sequence (O15379 whole entry, looked up): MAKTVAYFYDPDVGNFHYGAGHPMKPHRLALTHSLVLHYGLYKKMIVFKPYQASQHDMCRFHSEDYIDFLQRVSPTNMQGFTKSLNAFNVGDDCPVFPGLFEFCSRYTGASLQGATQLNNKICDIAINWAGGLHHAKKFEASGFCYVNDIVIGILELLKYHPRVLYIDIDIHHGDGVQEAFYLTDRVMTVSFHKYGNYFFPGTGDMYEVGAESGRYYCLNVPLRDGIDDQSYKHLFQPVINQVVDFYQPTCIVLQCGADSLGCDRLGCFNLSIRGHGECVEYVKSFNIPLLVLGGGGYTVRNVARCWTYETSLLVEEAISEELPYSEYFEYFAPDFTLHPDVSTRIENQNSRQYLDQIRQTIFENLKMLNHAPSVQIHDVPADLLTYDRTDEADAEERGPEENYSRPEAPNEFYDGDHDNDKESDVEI
Assay: HDAC3 deacetylase inhibitors, primary screen, biochemical, fluorescence, cell-free homogeneous (AID 2718)
Conditions: recombinant HDAC3, fluorogenic peptide/trypsin coupled, at 8.3 µM, hits give high values

| Compound | inhibition |
| --- | --- |
| CCCCN(C(=O)C1CCC1)c1c(N)n(Cc2ccccc2)c(=O)[nH]c1=O | -3.39% |
| CCOC(=O)C1CCN(CC(=O)Nc2ccc(OC)c(S(=O)(=O)N3CCCCC3)c2)CC1 | 4.01% |
| CC1=CCC2C(=O)N(c3cccc(C(=O)NC(C)c4ccccc4)c3)C(=O)C2C1 (configuration not stated) | -6.38% |
| CCN(CC)S(=O)(=O)c1ccc2c3c(cccc13)C(=O)S2 | 3.45% |
| C=CC[C@H](CC(=O)NCCO)C(=O)N[C@@H](COC(=O)[C@@H](CC=C)Cc1ccc(F)cc1)Cc1c[nH]c2ccccc12 | 9.77% |
| COc1cc(OC)cc(C(=O)NCC(=O)OCC(=O)NC(C)CCc2ccccc2)c1 (configuration not stated) | -5.18% |
| O=C(NC(=S)NC1CCSC1=O)c1ccccc1F (configuration not stated) | -7.58% |
| COCC(C)n1c(SCC(=O)NC2CCCCC2C)nc2ccccc2c1=O (configuration not stated) | 0.838% |
| CCN(CC)CCN(C(=O)c1cccc([N+](=O)[O-])c1)c1nc2ccc(OC)cc2s1 | -1.73% |
| C=C(C)COc1ccc(-c2ncncc2-c2ccc(OC)cc2)c(O)c1 | 4.53% |
| CC(C)CC1(C)NC(=O)N(CC(=O)Nc2ccc3c(c2)OCCO3)C1=O (configuration not stated) | 0.72% |
| Cc1ccc2nc(-c3ccc(NC(=O)c4cccnc4)cc3)oc2c1 | -0.79% |
| Cc1nnc(SCC(=O)Nc2ccc(S(=O)(=O)Nc3ccc(Cl)nn3)cc2)s1 | 0.425% |
| c1ccc2c(CCN3CCNC[C@H]3Cc3cccc4ccccc34)cccc2c1 | 4.64% |
| O=C(Nc1ccccc1F)c1ccc(S(=O)(=O)N2CCCCCC2)cc1 | 7.14% |
| CC1CN(C(=O)c2ccc([N+](=O)[O-])s2)CC(C)O1 (configuration not stated) | -3.39% |
| O=C1N[C@@H](c2ccccc2)COC(=O)[C@H](Cc2ccc(F)cc2)C/C=C\C[C@@H]1CC(=O)N(CCO)Cc1ccccc1 | 8.45% |
| C=CC[C@@H](CC(=O)NCCO)C(=O)N[C@H](C)COC(=O)[C@@H](CC=C)CC(=O)OC(C)(C)C | -0.677% |
| Fc1ccccc1-c1cc2cc3c(cc2cn1)OCO3 | 0.895% |
| COc1ccccc1C(=O)OCC(=O)Nc1cccc(S(=O)(=O)NC2=NCCCCC2)c1 | -6.85% |
| Cc1cc(C)n(C(=O)CCNC(=O)c2ccccc2Cl)n1 | -13.4% |

| Compound | inhibition |
| --- | --- |
| O=C(COC(=O)c1ccco1)Nc1ccc(Cl)cn1 | 0.924% |
| C=CCC[C@@H](Cc1ccc(F)cc1)C(=O)OC[C@@H](C)NC(=O)[C@H](CC=C)CC(=O)N(CCO)Cc1ccccc1 | 2.58% |
| O=C(N/N=C/c1ccccn1)c1ccc(S(=O)(=O)N2CCCCCC2)cc1 | -5.66% |
| COc1cc(Cl)c(C)cc1NC(=O)CSc1nnc(CN2CCCC2)o1 | -2.25% |
| C=CC[C@@H](CC(=O)N[C@@H](CO)Cc1ccccc1)C(=O)N[C@H](COC(=O)[C@H](CC=C)CC(=O)OC(C)(C)C)Cc1ccccc1 | 7.81% |
| CCOc1ccc(-n2c(N)c(C(=O)NCC3CCCO3)sc2=S)cc1 (configuration not stated) | 3.4% |
| COc1ccc(N2C(=O)C(CC(=O)Nc3ccc(F)cc3)N(CCc3cccs3)C2=O)cc1 (configuration not stated) | -0.706% |
| CN(C)C(=O)c1cccn(Cc2cccc(C(F)(F)F)c2)c1=O | 0.89% |
| COc1ccc(S(=O)(=O)N(C)C[C@H]2Oc3c(NC(=O)Nc4ccc5c(c4)OCO5)cccc3C(=O)N([C@H](C)CO)C[C@@H]2C)cc1 | 0.282% |
| C[C@H]1COC(=O)[C@H](CC(=O)OC(C)(C)C)C/C=C\C[C@@H](CC(=O)N[C@H](CO)Cc2ccccc2)C(=O)N1 | -4.05% |
| CC1COC2C(O1)N(S(C)(=O)=O)CCN2S(C)(=O)=O (configuration not stated) | -8.42% |
| O=C1CCCC(O)=C1N=Nc1ccc2ncsc2c1 | -0.0778% |
| C#CCOCCOCCOCCNc1nc(N2CCN(C(=O)CCCCCCCCCCNC(=O)Cn3cc(CCCCCN)nn3)CC2)nc(N2CCN(C(=O)CCCCCCCCCCNC(=O)[C@H](CO)n3cc(CCCSC)nn3)CC2)n1 | 22.2% |
| Cc1ccc(-c2nn(-c3ccccc3)cc2/C=C2\SC(=S)N(CCCCCC(=O)O)C2=O)o1 | 31.7% (active) |
| CCN1N=C(c2ccccc2)CCC1=O | -1.92% |
| C=CC[C@@H](CC(=O)N[C@H](CO)Cc1ccccc1)C(=O)N[C@H](C)COC(=O)[C@@H](CC=C)Cc1ccc(F)cc1 | 19.7% |
| Cc1ccc(S(=O)(=O)N2CCN(C(=O)CN3C(=O)NC(C)(c4ccc(Cl)cc4)C3=O)CC2)c(C)c1 (configuration not stated) | -0.669% |
| CCOC(=O)C1CCN(CCC(=O)Nc2cccc(C)c2)CC1 | 1.84% |
| CCCN(CC1CC1)C(=O)COC(=O)c1ccc(C)cc1O | -5.26% |
| COCCN(CCOC)S(=O)(=O)NC[C@H]1O[C@@H](n2cnc3c(N)ncnc32)[C@H](O)[C@@H]1O | -1.58% |
| CCOC(=O)C1(Cc2cccc(OC)c2)CCN(Cc2csc(C(C)=O)c2)CC1 | 0.985% |
